Here are results for 58 compounds from PubChem BioAssay AID588405 (Sanford-Burnham Center for Chemical Genomics, 2011).

The whole screen tested about 360,000 compounds, of which about 6,200 (1.7%) were called active. This excerpt belongs to a sample that is enriched for actives. Values without a mark were called inactive.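 How the source made its calls: active means inhibition of at least 50% at 20 µM; inactive means the rest.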

A short description of this assay: Peg3 promoter-driven luciferase inhibitors, primary screen, cell-based, HeLa, luciferase luminescence (AID 588405). The conditions noted are these: HeLa PEG-Prom luciferase reporter, overnight, at 20 µM, hits give high values.
As usually defined, the inhibition is the drop in the measured response relative to a control, in per cent. `N/C(=N/O)c1cccn1Cc1ccccc1[N+](=O)[O-]`: the inhibition is 3.69%.

As to `CCOC(=O)C1=C(CCc2ccccc2)NC(=O)NC1c1ccc2ccccc2c1` (stereo not drawn), the inhibition was 40.3%.

`O=C(CCCCCn1c(=S)[nH]c2cc3c(cc2c1=O)OCO3)N1CCN(c2ccc(F)cc2)CC1`: the inhibition was -0.75%.

With `CC(=O)NC(c1ccccc1)c1nc(-c2cccc(C(C)C)c2)cs1` (stereo not drawn), the inhibition was 4.34%.

For the compound `C/C(=N\NC(=O)Cc1ccc(Cl)cc1)c1ccccn1`, the inhibition was 104% (active).

With `CC1(C(=O)NCc2ccc3c(c2)OCO3)CCN1C(=O)Cc1cccs1` (stereo not drawn), the inhibition is -1.89%.

As for `O=C(Nc1cc(Br)ccc1F)c1nc[nH]c1C(=O)NCc1ccccc1`, the inhibition was 2.41%.

Consider `O=C(/C=C/c1ccc(F)cc1)NC(=S)NNC(=O)c1cccnc1`, for which the inhibition is 8.82%.

For the compound `CCc1nc2c(OCCOc3ccccc3)cccn2c1N(C)C(=O)c1ccc(OC)cc1`, the inhibition is 11.8%.

In the case of `CC1(C(=O)NS(=O)(=O)c2cccc(OC(F)F)c2)CCN1C(=O)C1CC1` (stereo not drawn), the inhibition was -2.21%.

Consider `O=c1c2ccccc2ncn1/N=C/c1ccccc1`, for which the inhibition was -247%.

For `O=C(NCCCO)c1cc2c([nH]c3ccccc32)c(-c2ccc(F)cc2)n1`, the inhibition was 23.9%.

`COc1ccc(OC)c(NC(=O)N[C@H](Cc2ccccc2)C(=O)NN)c1`: the inhibition is 9.08%.

`COc1ccc(C(C)C)cc1-c1ccc2nncn2c1`: the inhibition was -16.5%.

With `C/C(=N/Nc1nc(-c2ccccc2)c(CC(=O)O)s1)c1ccccc1`, the inhibition was -245%.

As to `S=C(NCCCc1cnc[nH]1)NCCCN(Cc1ccc(Cl)c(Cl)c1)c1ccc(Br)cn1`, the inhibition is 98.4% (active).

With `CCNC(=O)C1(C)CCN(Cc2ccc(C(=O)OCC)o2)C1` (stereo not drawn), the inhibition was 2.73%.

Regarding `Nc1ncnc2c1ncn2[C@@H]1O[C@H](C(=O)N2CCCN(Cc3ccccc3F)CC2)[C@@H](O)[C@H]1O`, the inhibition was 3.41%.

On to `N#C/C(=C(/O)COC(=O)COc1ccc(Cl)cc1)c1nc2ccccc2[nH]1`, for which the inhibition is 71.2% (active).

Consider `NC1=C([N+](=O)[O-])C(c2ccccc2)C2=C(CCCC2=O)O1` (stereo not drawn), for which the inhibition is 9.24%.

Regarding `Cc1cccc(-c2cnc(C(O)c3cc(C)cc(C)c3)[nH]2)c1` (stereo not drawn), the inhibition was 15.8%.

In the case of `C[C@H]([C@@H](O)[C@@H](O)[C@@H](C)C(C)(C)C)[C@H]1CC[C@H]2C3CC[C@H]4C[C@H](OS(=O)(=O)O)[C@@H](OS(=O)(=O)O)C[C@]4(C)[C@H]3CC[C@]12C` (stereo partly drawn), the inhibition is 6.06%.

Turning to `O=c1c([N+](=O)[O-])cccn1Cc1ccc(F)cc1Cl`, the inhibition is 56.1% (active).

As to `CCNC(=O)C1(C)CCCN(Cc2noc(-c3ccccc3OC)n2)C1` (stereo not drawn), the inhibition is 2.68%.

`CCOC(=O)C1=CCC(c2ccc(F)cc2)N(S(=O)(=O)c2ccc(C)cc2)C1` (stereo not drawn): the inhibition is 18.4%.

For `COc1c(C)cc(C(O)c2ncc(-c3cccc(C(F)(F)F)c3)[nH]2)cc1C` (stereo not drawn), the inhibition is 36.8%.

For the compound `COC(=O)CNC(c1ccccc1Cl)c1cc(Br)ccc1NC(=O)CCN1CCOCC1` (stereo not drawn), the inhibition was 20.5%.

`CC(C)(C)c1ccc(Oc2ccc(N)cc2)cc1`: the inhibition was 76.7% (active).

On to `CSc1ccc(CNC(=O)C2(C)CCCN2C)cc1` (stereo not drawn), for which the inhibition is 7.21%.

In the case of `CC(=O)Nc1cc(-c2ccccc2N(C)C)cn2c(-c3ccc(F)c(Cl)c3)cnc12`, the inhibition is 32%.

With `CCCNC(=O)C1(C)CCCN(C(=O)c2oc3ccccc3c2C)C1` (stereo not drawn), the inhibition was -3.03%.

For `Cn1c2ccccc2c(=O)c2c(=O)n(Cc3ccco3)c(COc3ccccc3)nc21`, the inhibition was 50.5% (active).

On to `OC(c1ccc(F)cc1)c1ncc(-c2cccc(C(F)(F)F)c2)[nH]1` (stereo not drawn), for which the inhibition was 25.3%.

In the case of `Cn1c(Cc2csc(N)n2)nnc1SC/C=C/c1ccccc1`, the inhibition was -0.48%.

Turning to `CCOC(=O)N1CCC(NC(=O)c2ccc3nc(N4CCOCC4)sc3c2)CC1`, the inhibition is 16.9%.

Turning to `COc1ccc(-c2oc3ncnc(NCCCO)c3c2-c2ccc(OC)cc2)cc1`, the inhibition is 56.5% (active).

Consider `CC1=C(C(=O)N(C(C)C)C(C)C)CC(CC(=O)NCCCCc2ccccc2)C(=O)N1CCC1=CCCCC1` (stereo not drawn), for which the inhibition was 18.7%.

As to `Cc1c(CN2CCC(CO)(CCOc3ccccc3)CC2)[nH]c2ccc(Cl)cc12`, the inhibition is 85.4% (active).

Regarding `CC1(C(=O)NS(=O)(=O)c2ccccc2)CCN1C(=O)c1ccccc1` (stereo not drawn), the inhibition is 8.86%.

Regarding `Cc1ccc(C)c(OCCC(=O)Nc2cccc(S(=O)(=O)N3CCCC3)c2)c1`, the inhibition is 21.3%.

With `Nc1ncnc2c1ncn2[C@@H]1O[C@H](C(=O)N2CCSC2)[C@@H](O)[C@H]1O`, the inhibition was -1.06%.

For the compound `COc1ccc2c(CN3CCN(S(=O)(=O)c4cccs4)CC3)cc(=O)oc2c1`, the inhibition is 0.03%.

Consider `COc1ccc(-c2nnc(SC(C)C(=O)NC3CC3)o2)cc1` (stereo not drawn), for which the inhibition is -27.6%.

With `O=C1NC(O)CCN1C1CC(O)C(CO)O1` (stereo not drawn), the inhibition was 15.2%.

`COCCNc1ncnc2c1ncn2[C@H]1CN(Cc2ccc(OC)cc2)C[C@@H](CO)O1`: the inhibition was -12.7%.

`N#CCSc1nc(-c2ccccc2)nc2ccc(F)cc12`: the inhibition is 16.9%.

As to `O=C(COC(=O)c1ccncc1)c1ccccc1`, the inhibition is 3.29%.

Consider `CC(C)(C)c1cc(C(=O)N/N=C/c2ccc([N+](=O)[O-])s2)n[nH]1`, for which the inhibition is 50.6% (active).

Regarding `O=C(COc1ccc(-n2cnnn2)cc1)Nc1ccccc1Cl`, the inhibition was -1.45%.

On to `CCc1nc2c(OCc3ccc(C(F)(F)F)cc3)cccn2c1N(C)C(=O)CC(C)C`, for which the inhibition is 15.7%.

On to `Cc1ccccc1S(=O)(=O)NC(=O)C1(C)CCN1C(=O)Cc1ccc(Cl)cc1Cl` (stereo not drawn), for which the inhibition was 3.83%.

Turning to `CCCCc1ccc(S(=O)(=O)NC(=O)C2(C)CCN2C(=O)c2ccccc2)cc1` (stereo not drawn), the inhibition is 0.57%.

As to `Cc1ccc(Cn2c(C)c(C(=O)NCc3ccccc3C(F)(F)F)sc2=O)cc1`, the inhibition is 18.5%.

Consider `CCCCC(=O)NC(c1ccc(OC)c(OC)c1)c1ccc2cccnc2c1O` (stereo not drawn), for which the inhibition was 60.4% (active).

Take `O=S1(=O)CC(N2CCC(Cc3ccccc3)CC2)CN1Cc1ccccc1` (stereo not drawn): the inhibition is -15.6%.

Take `CCCCNC(=O)C(C)N(CCN(C)C)C(=O)CCCN1C(=O)NC(c2ccc(Cl)cc2)C(C(=O)OCc2ccccc2)=C1C` (stereo not drawn): the inhibition is 92.9% (active).

Take `CCCCN(C=O)c1c(CC)nc2c(OCCC3CCCCC3)cccn12`: the inhibition was 18.3%.

Turning to `CN(Cc1ccccc1)C(=O)c1cccc(C(=O)N(C)Cc2ccccc2)c1`, the inhibition was 8.74%.
